From PubChem BioAssay (NCATS)
Results filed as inconclusive are left out. Unmarked numbers belong to inactive results. Activity calls are given as the source filed them. The call rests on the fitted dose curve; in most records, active means well fitted inhibition curve with a large enough effect; inconclusive means small, poorly fitted or top-dose-only effect; inactive means flat fitted curve, though single readings scatter.

Tests used:
[1] = test system: W2; assay: qHTS profiling for inhibitors of Plasmodium falciparum proliferation (AID 504749); further: potency means the concentration at half of the fitted maximal effect; settings: P. falciparum in erythrocytes, SYBR Green DNA, 72 h; series mostly up to 28.7 µM
Procedure, shortened: (§1)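 In a 72 h erythrocytic culture (37 C, humidified, 5% CO2) at 2.5% hematocrit and 0.3% starting parasitemia, compounds were tested; SYBR Green I in detergent lysis buffer stained parasite DNA overnight.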

[2] = test system: CRL-7250; assay: Cytotoxic Profiling of Annotated Libraries Using Quantitative High-Throughput Screening (AID 1296008); settings: Five cell lines viability, CellTiter-Glo ATP luminescence, 48-72 h; max response: active compounds read low; further: potency means the concentration at half of the fitted maximal effect; on max response: on the % scale 0 is the no-effect control and ±100 the full control effect
Procedure, shortened: (§2)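 Cytotoxicity was measured as CellTiter-Glo ATP luminescence, read after 10 min at room temperature. Compound treatment of the cells lasted 48 or 72 hr at 37 degrees Celsius in a qHTS format.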

[3] = test system: HEK293; assay: as above; settings: Five cell lines viability, CellTiter-Glo ATP luminescence, 48-72 h; max response: active compounds read low
Procedure, shortened: as §2

[4] = test system: KB-3-1; assay: as above; settings: Five cell lines viability, CellTiter-Glo ATP luminescence, 48-72 h; max response: active compounds read low
Procedure, shortened: as §2

[5] = test system: NIH3T3; assay: as above; settings: Five cell lines viability, CellTiter-Glo ATP luminescence, 48-72 h; max response: active compounds read low
Procedure, shortened: as §2

[6] = test system: HEK293T; assay: qHTS assay to identify novel small-molecules to repurpose for Merkel cell carcinoma treatment (AID 1296009); settings: MCC and control cell lines, CellTiter-Glo viability, 72 h; at 44.8 µM (top of the series) unless noted
Procedure, shortened: (§3)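 Cell viability measured by CellTiter-Glo following 72 hr compound treatment at 37 degree celsius, with NPC and MIPE libraries tested in 8- and 11-point concentration series.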

[7] = test system: TAB113; assay: qHTS profiling for inhibitors of Plasmodium falciparum proliferation (AID 504749); further: potency means the concentration at half of the fitted maximal effect; settings: P. falciparum in erythrocytes, SYBR Green DNA, 72 h; series mostly up to 28.7 µM
Procedure, shortened: as §1

[8] = test system: TAB165; assay: as above; settings: P. falciparum in erythrocytes, SYBR Green DNA, 72 h; series mostly up to 28.7 µM
Procedure, shortened: as §1

[9] = test system: HaCat; assay: Cytotoxic Profiling of Annotated Libraries Using Quantitative High-Throughput Screening (AID 1296008); settings: Five cell lines viability, CellTiter-Glo ATP luminescence, 48-72 h; max response: active compounds read low; further: potency means the concentration at half of the fitted maximal effect; on max response: on the % scale 0 is the no-effect control and ±100 the full control effect
Procedure, shortened: as §2

[10] = test system: HACAT; assay: qHTS assay to identify novel small-molecules to repurpose for Merkel cell carcinoma treatment (AID 1296009); settings: MCC and control cell lines, CellTiter-Glo viability, 72 h; at 44.8 µM (top of the series) unless noted
Procedure, shortened: as §3
Further: nearly all actives have a fitted effect of over 60% in size.

Compound: COc1ccc(C(=O)c2ccccc2)c(O)c1
- Potency [1]: 13.5 µM (active)
- max response [2]: -4.19%
- outcome [3]: inactive
- max response [4]: -18.9%
- max response [5]: 2.73%
- outcome [6]: inactive

Compound: CCCCC(CC)COC(=O)/C=C/c1ccc(OC)cc1 (stereo unspecified)
- Potency [7]: inactive
- Potency [8]: inactive
- Potency [1]: inactive
- max response [2]: -9.77%
- max response [3]: -2.18%
- max response [4]: 15%
- max response [5]: -7.17%

Compound: N#CCC(=O)NN
- Potency [7]: inactive
- Potency [8]: inactive
- Potency [1]: inactive
- outcome [2]: inactive
- max response [3]: 3.14%
- outcome [9]: inactive
- outcome [10]: inactive

Compound: C=C[C@@]1(C)CC(=O)[C@]2(O)[C@@]3(C)[C@@H](O)CCC(C)(C)[C@@H]3[C@H](O)[C@H](OC(C)=O)[C@@]2(C)O1
- Potency [7]: inactive
- Potency [8]: inactive
- Potency [1]: inactive
- max response [2]: 2.74%
- max response [3]: -3.5%
- max response [4]: -4.04%

Compound: O=C(NCCc1c[nH]c2ccccc12)c1cccnc1
- Potency [7]: inactive
- Potency [8]: inactive
- Potency [1]: inactive
- max response [2]: 2.2%
- max response [3]: -10.1%
- max response [9]: -2.67%
- max response [5]: 0.897%

Compound: COc1ccc2c(c1)c1c3n2CCN(C)C3=NCC1
- Potency [7]: inactive
- Potency [8]: inactive
- Potency [1]: inactive
- outcome [2]: inactive
- max response [3]: 3.32%
- max response [4]: 0.417%
- max response [5]: 0.478%

Compound: CCN[C@@H]1C[C@H](N)[C@@H](OC2OC(CN)=CCC2N)[C@H](O)[C@H]1O[C@H]1OC[C@](C)(O)[C@H](NC)[C@H]1O (stereo partly specified)
- max response [2]: 0.244%
- outcome [3]: inactive
- max response [4]: 17.1%
- max response [5]: -0.0944%
- outcome [6]: inactive [at 0.588 µM]

Compound: CC1(C)OC[C@@H]2O[C@@]3(C(=O)O)OC(C)(C)O[C@H]3[C@@H]2O1
- max response [2]: -27.6%
- outcome [3]: inactive
- max response [4]: -15.5%
- max response [5]: -5.58%
- outcome [6]: inactive

Compound: CC(=O)O[C@]1(C(C)=O)CC[C@H]2[C@@H]3C=C(Cl)C4=CC(=O)CC[C@]4(C)[C@H]3CC[C@@]21C
- Potency [7]: 7.08 µM (active)
- Potency [1]: 10.7 µM (active)
- max response [2]: -6.12%
- Potency [3]: 18.8 µM (active)
- outcome [9]: inactive
- outcome [10]: inactive
